Compound activity as filed in PubChem BioAssay.
Sampled rows, rich in hits. Any-hit rate of the full collection: about 6.2%.
HCMV inh: blocks human cytomegalovirus replication; HFF cells, HCMV-luciferase reporter, 72 h; stronger effect = lower value; activity change, negative = inhibition, % at 57.5 µM; actives 4.5% (n = 410,000); in the data active = activity change below about -60%; inconclusive = no clear call, values can overlap the other calls; inactive = above about -39%
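Human foreskin fibroblasts infected with luciferase-reporter HCMV at MOI 1 PFU/cell, compounds at two doses. Luciferase measured 72 h post infection; normalized to buffer-only basal and Salinomycin (10uM) controls.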
Lassa entry inh: Lassa virus entry inhibition. Lassa virus pseudotype entry inhibition, cell reporter. Potency, µM (doses to about 37.9 µM), for the others: at the top dose activity change, negative = inhibition, most hits filed as inhibitors. actives 1.2% (n = 300,000). AID 540256; calls by dose curve; tested in HEK293 cells; also: potency is read from the fitted curve at half-maximal effect; nearly all actives have a fitted effect of over 50% in size
MARV entry inh: inhibitors of Marburg virus binding or cell entry | Marburg virus pseudotyped entry inhibition, cell reporter | Potency, µM (titrated, usually from 37.8 µM), inactives show at the top dose activity change, negative = inhibition, hits mostly inhibitors | actives 1.8% (n = 300,000); calls by dose curve; tested in HEK293 cells; also: potency is read from the fitted curve at half-maximal effect
FMDV inh: antivirals against foot and mouth disease virus; FMDV antiviral cell-based qHTS; Potency, µM (highest dose often 57.9 µM), for inactives: top-dose activity change, negative = inhibition, actives largely listed as inhibitors; actives 1.2% (n = 410,000); calls by dose curve; tested in HEK293T cells; also: read-out not given here; potency is read from the fitted curve at half-maximal effect; nearly all actives have a fitted effect of over 45% in size
Numbers without * were called inactive; ? = inconclusive; / = no result given; [ ] = another dose, or the depositor's remark. % is scaled to controls: 0 for no effect and ±100 for the full control effect.

SMILES | HCMV inh | Lassa entry inh | MARV entry inh | FMDV inh
c1nc(N2CCOCC2)c2[nH]cnc2n1 | 0 | 15% | -2% | 4%
COc1ccc(/C=C/C(=O)Nc2cccc(S(=O)(=O)NC3=NCCCCC3)c2)cc1OC | -16 | / | / | 40µM*
O=C(O)C1CCC(CNS(=O)(=O)c2ccc(Cl)cc2)CC1 (stereo unspecified) | 36 | 18%[46.1 µM] | 0%[46.1 µM] | 8%
O=C(Cc1ccc(Cl)cc1)Nc1ccc2oc(=O)ccc2c1 | -64* | -14% | -13%[46.1 µM] | -24%
COc1ccccc1NC(=O)C1CCC(CNS(=O)(=O)c2ccc3c(c2)CC(C)N3C(C)=O)CC1 (stereo unspecified) | -31 | ? | / | 32µM*
N#C/C(=C\c1ccc([N+](=O)[O-])cc1)c1ccccn1 | -75* | 2% | 13%[46.1 µM] | 15%
CCc1ccc(/C=C2\SC(=S)N(CCCC(=O)N3CCCC3)C2=O)cc1 | -99* | / | / | -4%
CC(C)OCCCn1c(SCC(N)=O)nc2c(sc3ccccc32)c1=O | -36 | ? | / | -6%
COc1cccc(Cn2c(=O)cnc3cnc(Oc4cccc(Cl)c4)nc32)c1 | / | / | / | 1%
Cc1ccc(-c2cc(C(=O)N(Cc3ccc(C(C)(C)C)cc3)Cc3ccco3)no2)cc1 | 46 | 5%[46.1 µM] | -25%[46.1 µM] | -11%
CCOC(=O)C1(C)CCCN(C(=O)c2ccc(C)c(F)c2)C1 (stereo unspecified) | -9 | / | / | 3%
CCOc1ccccc1NC(=O)C(CC)n1c(C(=O)OC)cc2occc21 (stereo unspecified) | 3 | / | ? | -15%
Cc1ccc(S(=O)(=O)N2CCC([C@@H](C#N)c3ccccc3)CC2)cc1 | -17 | / | / | /
Cc1cccc(NC(=O)CN2CCN(C(=O)CNC(=O)c3ccc(-c4ccccc4)cc3)CC2)c1C | ? | / | / | 20µM*
O=C1C(Cl)=C(Nc2ccc3cn[nH]c3c2)C(=O)c2ccccc21 | -100* | 3.5µM* | ? | 20µM*
CCN(CC)C(=O)CSc1nc(-c2ccc(C)cc2)nc2c1Cc1c(CO)cnc(C)c1O2 | -16 | 0%[46.1 µM] | / | ?
CS/C(N)=C(C#N)/C(C#N)=C(\N)SC | / | / | / | -13%
Cc1ccc(NC(=O)c2ccc3c(c2)CCN3S(C)(=O)=O)cc1 | 15 | / | / | 39%
COC(=O)c1sccc1NC(=O)c1ccncc1 | 22 | -16% | 0.1µM* | -7%
COc1ccc(C2C3C(=O)N(Cc4ccccc4)C(=O)C3ON2c2ccccc2)c(OC)c1OC (stereo unspecified) | 5 | 5.6µM* | ? | -1%
NC1=NN=C(c2ccc3c(c2)OCCO3)CS1 | 47 | 7.1µM* | 11µM* | 11µM*
O=C(O)CSCC(=O)N1CCN(c2ccnc3cc(Cl)ccc23)CC1 | / | / | / | -20%
Cc1ccc(Cn2ncc3c(N4CCN(c5ccc(C)cc5)CC4)ncnc32)cc1 | ? | 0% | ? | ?
O=C(O)CCc1ccc(-c2ccccc2)n1CC(=O)Nc1ccccc1C(F)(F)F | 6 | -1%[46.1 µM] | 1%[46.1 µM] | -18%
Cc1ccc(N(CC(=O)NCCSc2ccccc2)S(=O)(=O)c2ccc(F)cc2)cc1 | -65* | -13%[46.1 µM] | / | ?
SMILES | HCMV inh | Lassa entry inh | MARV entry inh | FMDV inh
COc1ccccc1-n1cnnc1SCC(=O)NC1CCCCC1 | -83* | / | / | -9%
O=C(COC(=O)Cc1ccccc1)Nc1ncc(Cl)cc1Cl | ? | 6% | 0%[46.1 µM] | -18%
CCc1ccc(N/C(=N/c2nc(C)cc(C)n2)NC(C)=O)cc1 | -60* | / | / | -9%
Cc1ccc(NC(=O)CCCn2c(=O)c3cccn3c3ccccc32)cc1C | ? | -4%[46.1 µM] | / | -13%
Cc1cc(-c2ccnc(-n3ncc(C(=O)NCC(C)(C)N4CCOCC4)c3C)n2)c(C)s1 | / | / | / | 12%
CCCCNC(=O)N1CCN(c2ccnc3cc(Cl)ccc23)CC1 | / | 0% | ? | 32µM*
Fc1ccc(Oc2nccc(-c3ccc(Cl)cc3)n2)cc1 | -26 | ? | 21%[46.1 µM] | 6%
N#C/C(=C\c1cccnc1)C(=O)Nc1cccc2ccccc12 | 135 | 12% | ? | 25µM*
CC(C)C(=O)Nc1cccc(COc2ccc(CN(Cc3ccccc3)C(=O)OC(C)(C)C)cc2)c1 | -34 | / | / | 11µM*
CC(C)=CC(=O)Nc1cccc(S(=O)(=O)NC2=NCCCCC2)c1 | 4 | / | / | 10%
Cc1ccc(-c2cc(C(=O)N/N=C\c3cnn(C)c3C)c3ccccc3n2)cc1C | -31 | 11µM* | -24% | 18%
CCc1ccc(NCc2cc3ccc(OC)cc3n(CC(=O)Nc3c(C)cc(C)cc3C)c2=O)cc1 | 7 | 6%[46.1 µM] | / | -1%
O=C(CC1C(=O)N(Cc2ccccc2)C(=S)N1CCN1CCOCC1)Nc1ccc(F)cc1 (stereo unspecified) | -69* | 1% | 6%[46.1 µM] | 15%
Cc1nccn1CC(O)COc1ccc(Cl)cc1Cl (stereo unspecified) | 0 | 17%[46.1 µM] | -6%[46.1 µM] | 0.45µM*
CCNC(=S)Nc1ccc(C)c(S(=O)(=O)Nc2ccccc2OC)c1 | 15 | 10% | -25%[46.1 µM] | 44%
Cn1c(=O)cc(OCC(=O)NCc2ccc(F)cc2Cl)c2ccccc21 | 7 | ? | 12%[46.1 µM] | 14%
CCCCCCN(C(=O)CCCCCN1C(=O)NC(c2cccc([N+](=O)[O-])c2)C(C(=O)OCc2ccccc2)=C1C)C(C(=O)NCCCC)c1ccc(OCC(=O)OC)c(C(=O)OC)c1 (stereo unspecified) | -74* | / | / | /
CCCOc1ccc(NC(=O)C(=O)NCCCN2CCOCC2)cc1 | -22 | 20%[46.1 µM] | -8%[46.1 µM] | 0%
CCOC(=O)c1cc(S(=O)(=O)N2CCc3ccccc32)cn1C | -39 | / | / | -3%
CCCCc1c(-c2cccc(F)c2)ncn1CCc1ccccc1OC | -61* | / | / | 25µM*
COc1ccc(C(=O)C(=NNc2ccccc2)c2ccc(OC)cc2)cc1 | ? | -20%[46.1 µM] | ? | -14%
Cc1c(C(=O)NCc2cccs2)oc2ccc(Br)cc12 | 14 | ? | 7.3µM* | 41%
Cc1ccc(-c2nc3ccc([N+](=O)[O-])cc3[nH]2)cc1 | 22 | / | / | -45%
C#CC(C)(C)NS(=O)(=O)c1cc(-c2nnc(Nc3ccc(C)cc3)c3ccccc23)ccc1C | -87* | ? | ? | 32%
CCN(CC)S(=O)(=O)c1cccc(C(=O)Nc2ccc(S(=O)(=O)NC3=NCCCCC3)cc2)c1 | -62* | -10%[46.1 µM] | -27% | ?
S=c1[nH]nc(COc2ccccc2)n1/N=C/C=C/c1ccco1 | 21 | 0.79µM* | -16%[46.1 µM] | 2%
NS(=O)(=O)c1ccc(CCNC(=O)c2ccc(Cl)s2)cc1 | 23 | / | / | -3%
Cc1cc(C)n(-c2ccc(C(=O)Nc3cc(S(=O)(=O)N(C)C)ccc3Cl)cc2)n1 | ? | ? | ? | 28µM*
O=C1NC(=S)N(c2ccccc2F)C(=O)/C1=C\c1cccs1 | -7 | 8% | ? | 32µM*
